This is part of a sample that, as a whole, favours compounds with a hit. Of some 79,000 tested, about 15% had one in any assay. A number with no mark means an inactive call. Calls of active or inactive are those of the source. No stated cut-off is given here; in the data, active means growth inhibition above about 70%; inactive means the rest.
Key:
[1] = NCI Yeast Anticancer Drug Screen. Data for the rad50 strain (AID 155);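 further: 0% = growth of vehicle-only cultures of the same strain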; conditions: S. cerevisiae rad50 strain growth inhibition, stronger effect = higher value
Method in brief: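 Inhibition values express reduced yeast growth in compound-treated cultures relative to vehicle-treated controls.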

[2] = NCI Yeast Anticancer Drug Screen. Data for the mec2-1 strain (AID 157); conditions: S. cerevisiae mec2-1 strain, stronger effect = higher value
Method in brief: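 Growth inhibition is read against vehicle-treated controls after compound exposure of the mec2-1 yeast strain, which is defective in DNA damage repair or cell cycle control.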

[3] = NCI Yeast Anticancer Drug Screen. Data for the sgs1 mgt1 strain (AID 161);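 further: 0% = growth of cultures given vehicle only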; conditions: S. cerevisiae sgs1 mgt1 strain, stronger effect = higher value
Method in brief: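 This yeast growth screen uses a strain with defined DNA-repair lesions; compound-treated growth is compared with vehicle-treated growth.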

[4] = NCI Yeast Anticancer Drug Screen. Data for the cln2 rad14 strain (AID 165);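 further: 0% = growth equal to vehicle treated cultures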; conditions: S. cerevisiae cln2 rad14 strain, stronger effect = higher value
Method in brief: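 Growth inhibition, relative to vehicle-treated controls, is the read-out. The test organism is a yeast strain with defined genetic alterations, cln2 rad14.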

[5] = NCI Yeast Anticancer Drug Screen. Data for the bub3 strain (AID 167); conditions: S. cerevisiae bub3 mutant strain, stronger effect = higher value
Method in brief: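 Steps: expose the mutant yeast strain to compound; grow alongside vehicle-treated cultures; measure growth; express inhibition against the vehicle cultures.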

[6] = NCI Yeast Anticancer Drug Screen. Data for the mlh1 rad18 strain (AID 175); conditions: S. cerevisiae mlh1 rad18 strain growth inhibition, stronger effect = higher value
Method in brief: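 Cells of a genetically altered yeast strain, deficient in DNA damage repair, were treated with compound. Their growth was then compared with that of vehicle-treated cultures to give inhibition.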

[7] = at 5.0 µM (retest, dose inferred, filed as 0.5)
[8] = at 50.0 µM (retest, dose inferred, filed as 5.0)

Row | SMILES | growth inhibition [1, 7] [%] | growth inhibition [1, 8] | growth inhibition ([1]; at 50.0 µM) | growth inhibition [2, 7] [%] | growth inhibition [2, 8] | growth inhibition ([2]; at 50.0 µM) | growth inhibition [3, 7] | growth inhibition [3, 8] | growth inhibition ([3]; at 50.0 µM) | growth inhibition [4, 7] | growth inhibition [4, 8] | growth inhibition ([4]; at 50.0 µM) | growth inhibition [5, 7] | growth inhibition [5, 8] | growth inhibition ([5]; at 50.0 µM) | growth inhibition [6, 7] | growth inhibition [6, 8] | growth inhibition ([6]; at 50.0 µM)
1 | CCCCCCCCCCCCCCCCCO | -4 | 6% | 71% (active) | -3 | -7% | 63.3% | -3% | 7% | 50% | -1% | -5% | -15.6% | 10% | 8% | 75.2% (active) | -9% | -3% | 77.8% (active)
2 | Cc1c(N)cccc1[N+](=O)[O-] | 2 | 8% | 97.8% (active) | -6 | 6% | 98.6% (active) | -3% | -1% | 97.4% (active) | -1% | 7% | 95.5% (active) | 3% | 15% | 98.2% (active) | 0% | 2% | 98.5% (active)
3 | CCCCN(CCCC)CCCCNc1ccc(C)c2sc3ccccc3c(=O)c12 | 36 | 99% (active) | 98.7% (active) | 23 | 98% (active) | 99.2% (active) | 83% (active) | 98% (active) | 98.8% (active) | 18% | 98% (active) | 98.3% (active) | 50% | 98% (active) | 98.8% (active) | 65% | 98% (active) | 99.2% (active)
4 | S=C1Nc2cnc3ccccc3c2SC1c1ccccc1 (stereo not given) | -5 | 98% (active) | 87% (active) | 7 | 98% (active) | 92% (active) | -15% | 98% (active) | 87.8% (active) | -9% | 98% (active) | 90.3% (active) | -8% | 98% (active) | 90.8% (active) | 4% | 98% (active) | 85.3% (active)
5 | Clc1cc(Cl)c(NN=C(c2ccccc2)c2ccccc2)c(Cl)c1 | 37 | 97% (active) | 99.5% (active) | 39 | 97% (active) | 99.2% (active) | 57% | 98% (active) | 99.7% (active) | 43% | 97% (active) | 99.4% (active) | 87% (active) | 98% (active) | 58.5% | 72% (active) | 98% (active) | 99.5% (active)
6 | CCC(C(=O)C(C)C(O)C(C)CCc1ccc(C)c(O)c1C(=O)O)C1OC(CC)(C2CCC(O)(CC)C(C)O2)CC1C (stereo not given) | 28 | 96% (active) | 88.2% (active) | 56 | 98% (active) | 90.7% (active) | 40% | 97% (active) | 90% (active) | 73% (active) | 98% (active) | 89.2% (active) | 64% | 98% (active) | 88.7% (active) | 28% | 97% (active) | 88.2% (active)
7 | Cc1c2ccnc(C(N)=O)c2c(C)c2c1[nH]c1ccccc12 | 9 | 90% (active) | 76.1% (active) | 12 | 98% (active) | 48.1% | 7% | 84% (active) | 38.6% | 11% | 79% (active) | 47.1% | 7% | 97% (active) | 56.1% | 12% | 97% (active) | 73.9% (active)
8 | CCOC(=O)C(=O)Nc1ccc(Cl)cc1Cl | -12 | -1% | -1.5% | -12 | -5% | -10.3% | -1% | -2% | -2.25% | 14% | 34% | -1.75% | 10% | -10% | 10.6% | 1% | 7% | 19.1%
9 | c1cc(NC2CCCCC2)ccc1CN1CCOCC1 | 57 | 90% (active) | 55.3% | 51 | 73% (active) | 70.5% (active) | 80% (active) | 88% (active) | 70% | 72% (active) | 87% (active) | 63.8% | 80% (active) | 78% (active) | 68.2% | 56% | 82% (active) | 79% (active)
10 | Nc1ccc(SSc2ccc(N)cc2)cc1 | -2 | 97% (active) | 93% (active) | -3 | 98% (active) | 61.5% | 2% | 97% (active) | 57.6% | -7% | 72% (active) | 94.1% (active) | 0% | 98% (active) | 95.3% (active) | -1% | 98% (active) | 96.4% (active)
11 | CC(C)C(NC(=O)/C=C\c1ccccc1)C(=O)O (stereo not given) | -2 | 1% | 88.4% (active) | 1 | -6% | 94.2% (active) | -5% | -7% | 93.5% (active) | 7% | -6% | 95.3% (active) | -3% | -1% | 71.7% (active) | -2% | 4% | 95.2% (active)
12 | Cn1cnc([N+](=O)[O-])c1Sc1nc2cccnc2s1 | 45 | 80% (active) | 79.5% (active) | 34 | 77% (active) | 77.1% (active) | 40% | 59% | 67.8% | 29% | 44% | 52% | 38% | 68% | 71.8% (active) | 54% | 90% (active) | 75.6% (active)
13 | COC(=O)Nc1nc2ccc(C(=O)c3ccccc3)cc2[nH]1 | 0 | -9% | 55% | 3 | -7% | 46.9% | -1% | -5% | 43.8% | -1% | -24% | 45% | 10% | 16% | 71.5% (active) | 1% | 17% | 67.5%
14 | O=C1NC(=O)/C(=C/C=C/c2ccccc2)S1 | 19 | 91% (active) | 40.9% | 13 | 73% (active) | 25.9% | 25% | 98% (active) | 47.8% | 27% | 63% | 77.4% (active) | 61% | 99% (active) | 48.1% | 26% | 94% (active) | 90.2% (active)
15 | C[CH2][Ge]([CH2]C)([CH2]C)[O]C(=O)C([O][Ge]([CH2]C)([CH2]C)[CH2]C)c1ccccc1 (stereo not given) | 15 | 15% | 91.2% (active) | 6 | 6% | 93% (active) | 13% | 13% | 91.3% (active) | 15% | 15% | 89.5% (active) | 5% | 5% | 90.6% (active) | 23% | 23% | 89.5% (active)
16 | CSc1nc(NN)cc(-c2ccccc2)n1 | 0 | 23% | 12.5% | 24 | 19% | 50.3% | 0% | 57% | 56.7% | 2% | -2% | 3.1% | -3% | 68% | 81.2% (active) | -1% | 54% | 79.3% (active)
17 | CN(C)CC1CCC/C(=C\c2ccc(Cl)cc2)C1=O (stereo not given) | -15 | 99% (active) | 80.5% (active) | -25 | 99% (active) | 86.8% (active) | -28% | 99% (active) | 92.5% (active) | -25% | 99% (active) | 87% (active) | -38% | 99% (active) | 91.4% (active) | -14% | 99% (active) | 91.3% (active)
18 | NC(=S)N/N=C/c1ccc(Cl)s1 | -5 | 80% (active) | 87.2% (active) | -8 | 29% | 47.5% | -5% | 36% | 67.6% | -17% | 9% | 11.7% | -5% | 62% | 57.5% | -6% | 44% | 87% (active)
19 | C[Si](C)(c1ccccc1)C1CC(=O)CC(=O)C1 | 41 | 54% | 49.9% | 26 | 65% | 55.2% | 47% | 50% | 69.5% | 29% | 39% | 65.1% | 38% | 53% | 56% | 44% | 63% | 48.8%
20 | COC1(OC)CNC(C(=O)O)C1 (stereo not given) | -154 | -139% | 19.1% | -44 | -45% | 2.65% | -66% | -59% | 18.2% | -54% | -49% | 2.4% | -71% | -66% | 21.4% | -141% | -111% | 13.3%

Reference: PubChem BioAssay (NCI)
